Screen size: about 200,000 compounds; about 80 (0.04%) were called active.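 How the source made its calls: active means activation above the mean across all tested compounds plus 3 SD, cutoff set per campaign (cut at about 5.5% in these data); inactive means the rest.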 The list comes from a sample in which actives are over-represented; it also holds similar structures and randomly drawn compounds.
test: Hsp70 transcriptional activators, primary screen, cell-based, HeLa, Hsp70 promoter luciferase, luminescence, 10 µM (AID 1203); conditions: HeLa Hsp70 promoter luciferase reporter, at 10 µM, stronger effect = higher value, scaled: vehicle 0, proteasome-inhibitor control 100%;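 further: 100% = MG132 at 30 µM as the positive control and 0% = DMSO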

activation, inactive:
Cc1ccc(NC(=O)OCc2cncs2)cc1 0.06%
C=CCn1cc(C(=O)NCc2ccc(Cl)cc2)c(=O)c2cc(S(=O)(=O)N(CC)CC)ccc21 -0.11%
O=C(NCc1ccccc1Cl)C1CCC(CNc2c(N3CCCCC3)c(=O)c2=O)CC1 (stereo not drawn) 0.08%
CCCNCc1cc(OCC)c(OCC(=O)Nc2ccccc2)cc1Br -0.15%
CSCCC(=O)N1CCCC(CNC(=O)c2ccccc2Cl)C1 (stereo not drawn) -0.44%
CC(=O)c1ccc(NC(=O)C(C)N(C)CC(=O)Nc2ccccc2Cl)cc1 (stereo not drawn) -0.06%
CCOCCCNC(=O)C(NC(=O)c1ccccc1O)c1ccccc1 (stereo not drawn) -0.12%
O=C1Oc2ccccc2C(=O)/C1=C/c1ccccc1O -0.37%
COc1ccccc1C(c1nnnn1CC1CCCO1)N1CCN(c2ccccc2)CC1 (stereo not drawn) -0.43%
Cc1cc(Cl)ccc1OCCCC(=O)NCc1ccncc1 0.28%
O=C(NC1CCc2ccccc21)C12CN(Cc3ccccc3)CC1C(c1cccc([N+](=O)[O-])c1)=NO2 (stereo not drawn) -0.09%
Cc1nnc(SCC(=O)NNC(=O)c2ccc(Cl)cc2)n1CC1CCCO1 (stereo not drawn) -0.36%
CC(C)NC(=O)NC(=O)CSc1nnc(-c2ccccc2F)n1N 0.03%
COc1ccc(C2CC(c3cccs3)=NN2C(=O)CSc2nnc(N)s2)cc1OC (stereo not drawn) -0.12%
CCC(=O)OCc1c(C(F)(F)F)nn(C)c1Oc1cccc(C(F)(F)F)c1 -0.27%
COCC(C)n1c(C)cc(C(=O)CSc2cc(C)c3ccccc3n2)c1C (stereo not drawn) -0.27%
CCOC(=O)NN1C(=O)c2ccccc2NC1c1ccccc1O (stereo not drawn) -0.07%
O=S(=O)(N1CCCCC1)N1CCNCC1 -0.19%
COc1ccc(C)cc1S(=O)(=O)N(CC(=O)Nc1cccc([N+](=O)[O-])c1)c1ccc(C)cc1 -0.49%
Cc1cc(NC(C)C)n2c(nc3ccccc32)c1C#N -0.27%
CC(=O)c1ccc(NC(=S)N(Cc2ccccc2)C(C)C2CC2)cc1 (stereo not drawn) -0.19%
c1ccc(-n2nnnc2NC2CCCCCC2)cc1 -0.52%
CCC(=O)c1ccc(OCC(O)Cn2nc(C)c(C(C)=O)c2C)cc1 (stereo not drawn) 0%
COc1ccc(-c2nc(N)sc2C2(O)C(=O)Nc3c(Br)cc(F)cc32)cc1OC (stereo not drawn) -0.09%
Fc1ccccc1CNC(=S)Nc1ccc(Cl)cc1 -0.2%
CCCC1NC(=S)NC(C)=C1C(C)=O (stereo not drawn) -0.09%
COCC(C)n1c(SCc2ccc(C(=O)OC)o2)nc2ccccc2c1=O (stereo not drawn) -0.28%
CC1Cc2ccccc2N1C(=O)CSc1nnc(-c2ccc(S(=O)(=O)N3CCCC3)cc2)n1C (stereo not drawn) 0.16%
Cc1ccc(N(CC(=O)Nc2cc(C)cc(C)c2)S(=O)(=O)c2cccc3nonc23)cc1 -0.31%
Cc1ccc(N(C(=O)c2sc(C)nc2C)C(C(=O)NC(C)(C)C)c2ccncc2)cc1 (stereo not drawn) -0.38%
CC1CC(C)(C)NC(=S)N1CCC(=O)N1CCN(Cc2ccccc2)CC1 (stereo not drawn) -0.64%
CC(C)(C)NCCCOc1ccc(Cl)cc1C(C)(C)C -0.26%
CN1C(=O)/C(=C/c2ccc(C(=O)NC3CCCC3)cc2)Oc2ccccc21 0.12%
Cc1cccc(NC(=S)NC(=O)c2ccc(Br)o2)c1 0.26%
O=C(CCC(=O)c1cccs1)NC1CCCCCC1 -0.2%
N#C/C(=C/c1ccc(N2CCOCC2)o1)C(=O)N1CCOCC1 -0.09%
CCOC(=O)C/C(C)=N\Nc1ccc([N+](=O)[O-])cc1[N+](=O)[O-] 0.04%
CC(=O)Nc1ccc(C(=O)OCC(=O)Nc2ccc([N+](=O)[O-])cc2C(F)(F)F)cc1 -0.04%
Cc1cccc(NC(=O)Cn2c(=O)n(Cc3ccccc3)c(=O)c3c(C)c(C)sc32)c1 -0.2%
Cc1cccc(C)c1NC(=S)N(Cc1cccnc1)Cc1ccccc1Cl -0.11%
O=S(=O)(c1ccc2c(c1)OCCO2)N1CCc2ccccc21 0.08%
O=C(CSc1ccc([N+](=O)[O-])cn1)Nc1ccc(N2CCOCC2)cc1 -0.24%
Cc1ccc(C(=O)/C=C/c2c(C)nn(-c3ccccc3)c2Cl)cc1 -0.32%
CCOC(=O)CSc1ccccn1 2.15%
N=C1C(=O)OCC1c1ccccc1NC(=O)CN1CCCCC1 (stereo not drawn) -0.34%
Cc1ccnc(SCC(N)=O)n1 -0.02%
O=S(=O)(ON(c1ccccc1)S(=O)(=O)c1ccccc1)c1ccccc1 -0.24%
COc1ccc(S(=O)(=O)N(C)CC(=O)N2CCCC2)cc1Cl -0.1%
COc1ccc(COC(=O)N/N=C(\C)CC(=O)Nc2ccc(Cl)cc2)cc1 -0.38%
O=C(Nc1ccccc1Cl)c1ccc2nsnc2c1 0.16%
O=C(CSc1nncs1)NC1CCCc2ccccc21 (stereo not drawn) -0.09%
Cc1ccc(NC(=O)c2cccnc2C(=O)Nc2ccc(C)cc2)cc1 -0.14%
CC1CCN(C(=S)c2cccc([N+](=O)[O-])c2)CC1 -0.04%

From PubChem BioAssay AID1203 (The Scripps Research Institute Molecular Screening Center, 2008)
